Source: PubChem (NMMLSC)
HRas wt GTP: modulators of GTP binding to human HRas wildtype. P01112. GST-Ras wt beads, Bodipy-FL-GTP binding, flow cytometry; actives lie on both sides. GTP binding activity, % at 10 µM. 190,000 tested, 0.14% active. AID 759;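 active = GTP binding activity at least 20% away from the 100% baseline, either lowered as inhibitor or raised as activator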;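 also: 0% = unlabeled GTP competition control and 100% = no-compound control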
Rab2 wt GTP: changes GTP binding to wildtype dog Rab2A, up or down; 190,000 tested, 0.19% active; GST-Rab2 wt beads, Bodipy-GTP binding, flow cytometry; P61105; GTP binding activity, % at 10 µM;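 active = GTP binding activity at least 20 points away from 100%, either lowered or raised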;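 also: 0% = beads with excess unlabeled GTP and 100% = no-compound control corrected for plate trend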
Rab7 wt modul: modulators of GTP binding to dog Rab7 wildtype GTPase; GST-Rab7 beads, fluorescent GTP binding, flow cytometry; actives lie on both sides; untreated = 100%, excess cold GTP = 0%; GTP binding activity (percent of control), % at 10 µM; 190,000 tested, 0.055% active; AID 758;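 active = fluorescent GTP binding to Rab7 beads changed by at least 20 points from the 100% baseline, either direction, mostly lower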;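 also: median green fluorescence of bound Bodipy-FL-GTP per Rab7 bead population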
Cdc42 wt: changes GTP binding to wildtype human Cdc42. percent activity (GTP binding), % at 10 µM. GST-Cdc42 beads, Bodipy-GTP binding, flow cytometry; actives lie on both sides. 190,000 tested, 0.2% active. P60953;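 active = percent activity GTP binding at least 20 points away from the 100% baseline, either down as inhibitor or up as activator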;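 also: median bead fluorescence of bound Bodipy-FL-GTP at 100 nM; 0% = excess unlabeled GTP control and 100% = no compound control; below 100% means less GTP binding so inhibitor and above means activator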
Target sequence (P60953 whole entry, looked up): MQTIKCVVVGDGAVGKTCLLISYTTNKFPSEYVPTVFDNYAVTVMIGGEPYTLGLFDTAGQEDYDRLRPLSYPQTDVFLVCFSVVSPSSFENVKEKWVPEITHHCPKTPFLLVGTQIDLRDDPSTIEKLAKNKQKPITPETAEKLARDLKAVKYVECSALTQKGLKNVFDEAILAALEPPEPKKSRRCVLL
Rac1 wt modul: alters GTP binding to wildtype human Rac1. P63000. GST-Rac1 beads, fluorescent GTP binding, flow cytometry; actives lie on both sides; 0 = cold GTP competed, 100 = untreated. GTP binding activity (% of control), % at 10 µM. 190,000 tested, 0.27% active;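 active = GTP binding activity at least 20 points away from the 100% control level, either lower or higher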
Rac1 act GTP bind: human Rac1 activated mutant GTP binding change. GST-Rac1 activated beads, fluorescent GTP binding, flow cytometry; actives lie on both sides; 100% means binding = to untreated wells. percent activity (GTP binding), % at 10 µM. 190,000 tested, 0.11% active. AID 764;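 active = GTP binding at least 20 percentage points away from the 100% baseline, in either direction, so actives lie on both sides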
An asterisk follows results filed as active; [ ] = dose if it differs, or a comment. Only some compounds are listed: those with a hit (about 0.38% of all), similar ones and a draw of the others.

SMILES	HRas wt GTP	Rab2 wt GTP	Rab7 wt modul	Cdc42 wt	Rac1 wt modul	Rac1 act GTP bind
CC(C)C1(C)N=C(c2nc3ccccc3cc2C(=O)O)NC1=O (stereo unspecified)	101	100	100	103	104	100
COC(=O)c1c(C)[nH]c(C(=O)C(C)[N+]23CCN(CC2)CC3)c1C (stereo unspecified)	96	95	99	94	97	94
CCOCCCn1c(N)c(C(=O)Nc2sc3c(c2C(=O)OC)CCCC3)c2nc3ccccc3nc21	72*	72*	88	72*	82	87
Cc1ccc(-n2c(O)c(/C=N/c3ncc(Br)cc3Br)c(=O)[nH]c2=O)cc1	94	94	94	100	123*[activator]	98
CN1C(=O)N(C)C(=O)C2(Cc3c(ccc4ccccc34)N(C)C2)C1=O	96	91	96	86	86	79*
COc1ccc(C(=O)CC2(CC(=O)c3ccc(OC)cc3)C(=O)N(C)C(=O)N(C)C2=O)cc1	101	99	100	99	100	94
Cc1cc(/C=C2\C(=O)NC(=O)N(c3ccc(Cl)cc3)C2=O)c(C)n1-c1sc2c(c1C#N)CCCC2	94	91	96	93	99	86
Cc1nc2c(=O)n(C)c(=O)nc-2n(C)n1	88	85	87	77*	106	82
